In PubChem BioAssay AID1159580 (chemical genetic matrix, 2015):
In all, about 5,500 compounds went through this assay and about 2,000 (36%) were called active. Another 18% or so got no clear call; they are omitted. Cut-off read from the data, not from the text of the source: active = normalized growth mostly below about 0.91 (no sharp cut-off); inconclusive = no clear call, values can overlap the other calls; inactive = mostly above about 0.92. The list shows a part of the results.

Assay: chemical genetic growth profiling, strain panel (AID 1159580);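 note: tested at 20 µM; growth read once vehicle control cultures reached saturation at 30 °C; 1 = growth at the plate median or of vehicle wells; lower values mean less growth of the strain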
Conditions: growth OD

Measured: normalized growth

OC(CNCCc1cccs1)COc1ccccc1 (stereo not given)
inactive: S. cerevisiae deletion strains, locus YAL013W, strain DEP1, hits give low values 0.995 | S. cerevisiae deletion strains, locus YBR229C, strain ROT2, hits give low values 0.987 | S. cerevisiae deletion strains, locus YCL061C, strain MRC1, hits give low values 0.994 | S. cerevisiae deletion strains, locus YDL101C, strain DUN1, hits give low values 0.999 | S. cerevisiae deletion strains, locus YDL134C, strain PPH21, hits give low values 0.986 | S. cerevisiae deletion strains, locus YDR150W, strain NUM1, hits give low values 0.976 | S. cerevisiae deletion strains, locus YEL061C, strain CIN8, hits give low values 0.998 | S. cerevisiae deletion strains, locus YGR078C, strain PAC10, hits give low values 0.989 | S. cerevisiae deletion strains, locus YHR030C, strain SLT2, hits give low values 0.934 | S. cerevisiae deletion strains, locus YHR087W, strain rtc3, hits give low values 0.998 | S. cerevisiae deletion strains, locus YJR043C, strain POL32, hits give low values 0.994 | S. cerevisiae deletion strains, locus YJR075W, strain HOC1, hits give low values 1.01 | S. cerevisiae deletion strains, locus YKL190W, strain CNB1, hits give low values 0.982 | S. cerevisiae deletion strains, locus YLR039C, strain RIC1, hits give low values 0.944 | S. cerevisiae deletion strains, locus YLR058C, strain SHM2 (second series), hits give low values 0.991 | S. cerevisiae deletion strains, locus YLR085C, strain ARP6, hits give low values 1.08 | S. cerevisiae deletion strains, locus YLR262C, strain YPT6, hits give low values 0.831 | S. cerevisiae deletion strains, locus YML094W, strain GIM5, hits give low values 1.06 | S. cerevisiae deletion strains, locus YMR219W, strain ESC1, hits give low values 1 | S. cerevisiae deletion strains, locus YMR263W, strain SAP30, hits give low values 0.99 | S. cerevisiae deletion strains, locus YMR307W, strain GAS1, hits give low values 1.13 | S. cerevisiae deletion strains, locus YNL153C, strain GIM3, hits give low values 0.995 | S. cerevisiae deletion strains, locus YNL298W, strain CLA4 (second series), hits give low values 0.964 | S. cerevisiae deletion strains, locus YNL322C, strain KRE1, hits give low values 1 | S. cerevisiae deletion strains, locus YNR030W, strain Alg12, hits give low values 1 | S. cerevisiae deletion strains, locus YOL006C, strain TOP1, hits give low values 0.939 | S. cerevisiae deletion strains, locus YPL055C, strain LGE1, hits give low values 1.03 | S. cerevisiae deletion strains, locus YPL241C, strain CIN2, hits give low values 1.02 | S. cerevisiae deletion strains, locus YPR135W, strain CTF4, hits give low values 0.949 | S. cerevisiae strains, strain wild type, hits give low values 0.967
